Shown are actives, neighbours in structure and some others; about 2.3% of the full set was active somewhere.
Mcl1-Bid inh – disrupts binding of human Mcl-1 to Bid peptide; inhibition, % at 21.7 µM; AID 1021; Q07820; TR-FRET Mcl-1/Bid-Dy647 peptide binding, 1536-well; 220,000 tested, 0.97% active;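 active means compounds that cut the binding signal by more than half at the single screening dose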;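 further: His-tagged Mcl-1 with europium anti-His antibody binding Bid BH3 peptide; 0% = Mcl-1 plus peptide wells and 100% = peptide-only wells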
Mcl-1 Bim block – human Bim-Mcl-1 interaction inhibition; 190,000 tested, 0.1% active; Bead-based flow cytometry, Bim peptide-Mcl-1 binding; inhibition, % at 10 µM; Q07820; in the data active means inhibition above about 40%;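 further: 0% = no compound tracer wells and 100% = peptide blocker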
GLD-1 TGE inh – GLD-1-TGE RNA interaction inhibition (C. elegans); inhibition, % at 5.96 µM; Q17339; 320,000 tested, 0.44% active; purified GLD-1 + fluorescein TGE RNA, fluorescence polarization;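 active means percent inhibition above a per-plate cutoff, the plate mean of test compounds plus 3 SD, cut at about 30% in these data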;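 further: 0% = DMSO wells with GLD-1 and probe and 100% = wells lacking GLD-1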
Target sequence (Q17339 whole entry, looked up): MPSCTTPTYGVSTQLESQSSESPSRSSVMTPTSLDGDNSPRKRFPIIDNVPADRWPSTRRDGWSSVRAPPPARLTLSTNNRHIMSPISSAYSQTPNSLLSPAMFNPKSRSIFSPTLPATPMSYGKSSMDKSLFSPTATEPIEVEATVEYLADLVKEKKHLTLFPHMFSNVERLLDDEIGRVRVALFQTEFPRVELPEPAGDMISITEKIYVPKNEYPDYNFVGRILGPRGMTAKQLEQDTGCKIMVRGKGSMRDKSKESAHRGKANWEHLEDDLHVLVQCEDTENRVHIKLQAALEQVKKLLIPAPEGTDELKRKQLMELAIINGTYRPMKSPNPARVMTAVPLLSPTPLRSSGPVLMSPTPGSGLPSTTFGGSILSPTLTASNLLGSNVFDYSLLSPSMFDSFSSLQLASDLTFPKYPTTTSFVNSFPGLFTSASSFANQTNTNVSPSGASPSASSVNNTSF
MCL1 BIM primary – inhibitors of human MCL1 binding to BIM-BH3 peptide. GST-MCL1 / FITC-Bim-BH3 fluorescence polarization. 320,000 tested, 0.68% active. Q07820. inhibition, % at 10.9 µM. AID 2057;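 active means inhibition above the mean inhibition of all tested compounds plus 3 SD, set per campaign, cut at about 40% in these data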;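 further: 0% = DMSO wells and 100% = unlabeled Bim-BH3 peptide control; higher means more loss of mP so more displacement of Bim peptide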
Bcl-xL primary – Bcl-xL (human) inhibition | AID 2129 | GST-Bcl-xL / FITC-Bim BH3 peptide fluorescence polarization | Q07817 | inhibition, % at 10.9 µM | 320,000 tested, 0.7% active;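 active means inhibition above the mean of all tested compounds plus 3 SD, cutoff set per campaign, cut at about 30% in these data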;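 further: 0% = DMSO wells and 100% = unlabeled Bim-BH3 peptide competitor; inhibitors lower millipolarization by displacing the labeled peptide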
Target sequence (Q07817 whole entry, looked up): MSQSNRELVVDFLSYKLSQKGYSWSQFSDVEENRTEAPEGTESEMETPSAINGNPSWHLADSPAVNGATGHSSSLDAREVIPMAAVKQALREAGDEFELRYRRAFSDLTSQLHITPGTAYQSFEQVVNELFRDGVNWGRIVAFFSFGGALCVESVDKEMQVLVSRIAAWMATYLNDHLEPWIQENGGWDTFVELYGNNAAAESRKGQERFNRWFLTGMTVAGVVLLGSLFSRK
Mcl1-Noxa inh – Mcl-1/Noxa interaction inhibition; Q07820; TR-FRET Mcl-1/Noxa peptide binding, 2 h; inhibition, % at 21.7 µM; 220,000 tested, 1.5% active; AID 1022;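 active means compounds that cut the protein-peptide binding signal by more than 50% relative to plate controls in a single-dose test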;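 further: His-tagged Mcl-1 with rhodamine Noxa BH3 peptide and terbium anti-His antibody; 0% = Mcl-1 plus Noxa peptide wells and 100% = peptide-only wells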
Active calls of the source: *; nt = not tested or not shown.

SMILES	Mcl1-Bid inh	Mcl-1 Bim block	GLD-1 TGE inh	MCL1 BIM primary	Bcl-xL primary	Mcl1-Noxa inh
O=C(CSc1nnc2c(n1)[nH]c1ccccc12)Nc1ccc2c(c1)OCO2	44.9	-5.0	2.9	12.6	9.0	82.9*
COc1ccc2cc(C3CC(c4cccs4)=NN3C(C)=O)c(Cl)nc2c1 (centres undefined)	53.8*	nt	-8.2	1.4	1.5	14.9
Cc1cc(C)cc(NC(=O)CN2CCC(NC(=O)c3ccccc3F)CC2)c1	nt	nt	-5.0	1.2	4.9	nt
O=C(COc1ccc2ccccc2c1)Nc1cccc2c1C(=O)NC2=O	59.7*	-3.0	6.5	-1.1	-2.1	-119.5
C#CCOCCOCCOCCNc1nc(N2CCN(C(=O)[C@H](CCCN=C(N)N)n3cc(C(N)[C@@H](C)CC)nn3)CC2)nc(N2CCN(C(=O)[C@H](CCC(=O)O)n3cc([C@@H](N)CO)nn3)CC2)n1 (some centres undefined)	nt	nt	1.7	nt	nt	nt
CCOC(=O)c1cc(C)[nH]c(=S)c1C#N	-46.6	-4.0	4.3	8.3	17.8	71.7*
O=C(C=C1SCCS1)/C=C/c1ccco1	-42.3	-3.0	2.7	36.6	13.8	41.9
Cc1ccc(-c2cc(-c3ccccc3Cl)c(C#N)c(N)n2)o1	28.3	1.0	19.3	23.3	18.1	60.1*
CCCNC(=O)C1CCN(c2cc(-c3ccccc3)nc3ncnn23)CC1	-3.8	0.0	-4.4	4.0	1.6	69.5*
O=Cc1cn(-c2ccccc2)nc1-c1cc2cc(O)ccc2oc1=O	61.2*	-2.0	6.2	-14.0	-34.9	37.6
COc1ccc2nc(C)cc(SCC(=O)Nc3c(C)cccc3C)c2c1	68.1*	-2.0	0.9	-3.5	-5.1	-7.2
N=c1c(C(=O)NCc2ccco2)cc2c(=O)n3ccccc3nc2n1CCc1ccccc1	10.9	13.0	11.8	20.0	31.6*	67.7*
COc1ccccc1N(C(=O)c1csnn1)C(C(=O)NC1CCCC1)c1ccccc1 (centres undefined)	nt	nt	0.3	-2.7	1.7	nt
O=C(CSc1nc2ccccc2c(=O)[nH]1)c1ccc(O)cc1O	-21.6	-2.0	nt	nt	nt	2.9
O=c1oc2ccccc2c(Nc2cc3ccccc3cc2O)c1[N+](=O)[O-]	-22.7	-5.0	5.2	7.4	4.6	52.5*
CCOc1ccc(-n2c(Cc3cc(=O)[nH]c(=O)[nH]3)nnc2SCC(=O)OC)cc1	-19.8	2.0	6.6	3.6	5.8	-13.4
COc1cc(/C=N/NC(=O)c2ccccc2O)ccc1OCC(=O)Nc1ccccc1	nt	nt	5.1	-1.4	-4.7	nt
COc1ccc(CC(=O)Nc2cc(S(=O)(=O)N3CCCC3)ccc2Cl)c(OC)c1	nt	nt	5.8	-7.5	-3.6	nt
CCCCNC(=O)C(CC)(ONc1ccccc1C(F)(F)F)c1ccccc1OC (centres undefined)	nt	nt	-7.8	-4.5	-3.6	nt
COc1ccc(NC(=O)CSc2nnc(NC(=O)C3CC3)s2)cc1OC	nt	nt	0.7	2.3	2.2	nt
Cc1nc(NC(=O)c2ccc(Cl)cc2)sc1-c1csc(Nc2cccc(F)c2)n1	8.8	0.0	-3.0	-17.9	-4.1	50.9*
COC(=O)[C@H](Cc1c[nH]c2ccccc12)NC(=O)NCc1ccccc1	nt	nt	-3.1	1.9	0.0	nt
Nc1cc(S(=O)(=O)N2CCOCC2)ccc1N1CCCCC1	nt	nt	3.1	nt	nt	nt
COc1ccc(C(=O)n2cnc3ccccc32)cc1[N+](=O)[O-]	nt	nt	-0.6	4.4	2.8	nt
COc1ccccc1CN(Cc1cc2cc3c(cc2[nH]c1=O)OCCO3)Cc1nnnn1Cc1ccco1	-9.3	2.0	14.1	30.8	32.3*	44.8
SMILES	Mcl1-Bid inh	Mcl-1 Bim block	GLD-1 TGE inh	MCL1 BIM primary	Bcl-xL primary	Mcl1-Noxa inh
O=[N+]([O-])c1ccc2nc(SCc3cn4cc(Cl)ccc4n3)[nH]c2c1	30.8	-2.0	2.7	-3.9	-0.6	50.8*
COc1ccc(/C=N/N=C2/NC(=O)CC(C(=O)O)S2)cc1 (centres undefined)	1.4	0.0	-8.0	4.0	2.2	12.1
Cc1cc(NC(=O)CSc2ccc3ccccc3c2)no1	30.2	0.0	-3.1	13.3	1.6	53.0*
Nc1nc(Oc2ccc(F)cc2)c(Br)c(=O)[nH]1	nt	nt	1.0	-3.5	2.8	nt
CCCCN(CC)CCCNC(=O)C1CCN(c2ncnc3c2sc2cccc(F)c23)CC1	4.5	-6.0	-0.8	1.1	1.2	44.5
O=C(Nc1ccc2nc(-c3cccs3)c(-c3cccs3)nc2c1)N1CCOCC1	-1.8	3.0	4.0	8.6	10.3	12.5
O=C(Nc1ccccn1)c1cc2cc([N+](=O)[O-])ccc2s1	8.3	0.0	0.4	1.6	-12.6	35.7
O=[N+]([O-])c1cccc(S(=O)(=O)NCC2CCCO2)c1 (centres undefined)	-20.2	51.0*	-7.2	3.6	5.0	-12.9
Cc1ccc(C)n1-c1cccc(N)c1	-76.5	3.0	-10.9	45.3*	36.0*	21.6
CCOC(=O)c1c(NC(=O)c2cc(-c3ccc(Cl)s3)nc3ccccc23)sc(C(N)=O)c1C	61.0*	-5.0	6.6	2.3	25.2	18.8
O=C1/C(=C/c2ccccc2)SC(=S)N1C1CCS(=O)(=O)C1 (centres undefined)	-25.9	nt	4.8	9.9	5.8	-9.0
O=C(COC(=O)Cn1cnc2ccccc21)Nc1cc(S(=O)(=O)N2CCOCC2)ccc1Cl	3.0	nt	8.2	-0.8	-2.5	-0.3
NC(=O)c1ccc(Oc2cccc3cccnc23)c([N+](=O)[O-])c1	-40.3	2.0	6.5	29.0	32.8*	34.1
Cc1ccc(C=C2C(=O)c3ccccc3C2=O)o1	4.4	-4.0	-3.7	3.9	6.9	22.9
CN(C)c1ccc(/C=N/NC(=O)c2cccc(C(=O)N/N=C/c3ccc(N(C)C)cc3)n2)cc1	45.3	5.0	5.5	3.9	-0.6	82.2*
COc1ccccc1NC(=O)CSc1nc2ccccc2cc1Cc1ccccc1	73.3*	-4.0	1.0	-7.2	-9.6	-21.9
N#CCCN(C(=O)CN1CCN(S(=O)(=O)c2ccc(Cl)s2)CC1)c1ccc(F)cc1	nt	nt	3.1	nt	nt	nt
N=c1c(C(=O)NCc2ccco2)cc2c(=O)n3ccccc3nc2n1Cc1ccc(Cl)cc1	nt	8.0	4.5	33.8	22.4	nt
CCOc1c(O)ccc(/C=C2\SC(=S)NC2=O)c1[N+](=O)[O-]	-46.9	0.0	-12.8	12.4	7.1	71.7*
CNNC(=O)C(=O)NNS(=O)(=O)c1ccccc1	85.7*	-1.0	3.2	3.2	-3.1	-3.4
COc1ccccc1CC1(C)NC(=O)N(CC(=O)N2CCc3ccccc3C2)C1=O (centres undefined)	56.6*	1.0	-4.5	-7.9	-3.1	14.6
CCNc1cc2oc(=O)c(CN3CCOCC3)c(C)c2cc1C	-14.2	0.0	21.8	29.3	32.2*	12.8
COc1cc(/C=C/c2nc3ccccc3s2)cc(OC)c1O	-6.8	0.0	-51.5	16.1	9.1	55.0*
CC(C)Oc1ccc(C(=O)Nc2cccc(S(=O)(=O)N3CCCC3)c2)cc1	nt	nt	0.3	nt	nt	nt
CS(=O)(=O)c1nsc2nc(=O)c(/C=C3\C=Nc4ccccc43)c(N)n12	10.0	0.0	2.2	-8.2	-4.3	37.7
CC(C)CCNC(=O)CN(Cc1ccc(F)cc1)C(=O)CCC(=O)Nc1ccccn1	nt	nt	-9.6	5.7	7.2	nt
O=[N+]([O-])c1cc(Cl)cc(/C=N/NC(=S)Nc2ccc(S(=O)(=O)N3CCOCC3)cc2)c1O	67.3*	nt	-5.6	31.0	17.2	85.4*
